# From PubChem BioAssay (Tox21)
# Values without a mark were called inactive. Records with an inconclusive call do not appear. Where a call stands in place of a potency, no number is given. Activity calls are given as the source filed them. The call rests on the fitted dose curve; in most records, active means well fitted curve in the direction sought with a large enough effect in the repeat runs; inconclusive means weak or mixed curves; inactive means no such curve, though single readings can be large; an effect the other way counts as inactive or inconclusive.
# How the values were obtained:
# [1] = A CellTox Green Cytotoxicity Assay to monitor cytotoxicity in HEK293 cells - 40 hour (AID 1224871); further: nearly all actives have a fitted effect of over 45% in size; further: potency means the concentration at half of the fitted maximal effect
# Summary of the method: (§1)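 Cells (HEK293, 600/well) and dye reagent are dispensed together. After 5 h at 37 C, 23 nL compound is pinned in. Plates stay at 37 C for 40 h with fluorescence read at 0h, 8h, 16h, 24h, 32h and 40h.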
# [2] = qHTS RealTime-Glo MT Cell Viability Assay in HEK293 cells - 16 hour (AID 1224872); further: nearly all actives have a fitted effect of over 50% in size; further: potency means the concentration at half of the fitted maximal effect
# Summary of the method: (§2)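 Quantitative high-throughput screen of the Tox21 10K library in HEK293: cells and RealTime-Glo reagents plated together, compound added at 5 h, luminescence monitored through 40 h at 37 C.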
# [3] = qHTS RealTime-Glo MT Cell Viability Assay in HepG2 cells - 8 hour (AID 1224873); further: nearly all actives have a fitted effect of over 55% in size
# Summary of the method: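 HepG2 cells mixed with RealTime-Glo MT reagents (NanoLuc plus cell-permeant prosubstrate) were seeded at 600 cells/well, incubated 5 h at 37 C/5% CO2, then pinned with compounds in DMSO; nonlytic luminescence tracked viability during 40 h treatment.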
# [4] = qHTS RealTime-Glo MT Cell Viability Assay in HEK293 cells - 40 hour (AID 1224874); details: RealTime-Glo luminescence; max response: hits give low values; further: nearly all actives have a fitted effect of over 50% in size; further: potency means the concentration at half of the fitted maximal effect
# Summary of the method: (§3)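 Real-time viability in HEK293: signal arises when living cells convert a prosubstrate for NanoLuc in the medium, so luminescence tracks viable cell number. Compound (23 nL, DMSO) added 5 h post-seeding; kinetic reads at 0–40 h, 37 C.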
# [5] = qHTS RealTime-Glo MT Cell Viability Assay in HepG2 cells - 32 hour (AID 1224877); further: nearly all actives have a fitted effect of over 55% in size
# Summary of the method: (§4)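 Compound treatment began 5 h after plating HepG2 cells (600/well) with NanoLuc luciferase and prosubstrate. Plates stayed at 37 C for 40 h; luminescence was captured at six time points, 0 h through 40 h.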
# [6] = A CellTox Green Cytotoxicity Assay to monitor cytotoxicity in HepG2 cells - 24 hour (AID 1224878); further: nearly all actives have a fitted effect of over 45% in size; further: potency means the concentration at half of the fitted maximal effect
# Summary of the method: (§5)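 Cells and non-lytic dye reagent are dispensed together (600 HepG2 cells/well) and incubated 5 h before DMSO compound transfer. Kinetic fluorescence is then recorded in the same wells during 40 h at 37 C.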
# [7] = A CellTox Green Cytotoxicity Assay to monitor cytotoxicity in HepG2 cells - 40 hour (AID 1224879); further: nearly all actives have a fitted effect of over 40% in size; further: potency means the concentration at half of the fitted maximal effect
# Summary of the method: as §5
# [8] = qHTS RealTime-Glo MT Cell Viability Assay in HEK293 cells - 0 hour (AID 1224880); further: top concentration of the series differs between compounds; nearly all actives have a fitted effect of over 45% in size
# Summary of the method: as §3
# [9] = A CellTox Green Cytotoxicity Assay to monitor cytotoxicity in HepG2 cells - 0 hour (AID 1224882); further: nearly all actives have a fitted effect of over 35% in size
# Summary of the method: as §5
# [10] = A CellTox Green Cytotoxicity Assay to monitor cytotoxicity in HepG2 cells - 32 hour (AID 1224883); further: nearly all actives have a fitted effect of over 50% in size; further: potency means the concentration at half of the fitted maximal effect
# Summary of the method: as §5
# [11] = qHTS RealTime-Glo MT Cell Viability Assay in HepG2 cells - 16 hour (AID 1224885); further: nearly all actives have a fitted effect of over 50% in size
# Summary of the method: as §4
# [12] = qHTS RealTime-Glo MT Cell Viability Assay in HEK293 cells - 24 hour (AID 1224886); further: nearly all actives have a fitted effect of over 50% in size; further: potency means the concentration at half of the fitted maximal effect
# Summary of the method: as §2
# [13] = A CellTox Green Cytotoxicity Assay to monitor cytotoxicity in HEK293 cells - 16 hour (AID 1224888); further: nearly all actives have a fitted effect of over 35% in size
# Summary of the method: as §1
# [14] = qHTS RealTime-Glo MT Cell Viability Assay in HepG2 cells - 0 hour (AID 1224889); further: nearly all actives have a fitted effect of over 50% in size
# Summary of the method: as §4
# [15] = A CellTox Green Cytotoxicity Assay to monitor cytotoxicity in HepG2 cells - 16 hour (AID 1224876); further: nearly all actives have a fitted effect of over 45% in size
# Summary of the method: as §5
# [16] = A CellTox Green Cytotoxicity Assay to monitor cytotoxicity in HEK293 cells - 32 hour (AID 1224881); further: nearly all actives have a fitted effect of over 40% in size; further: potency means the concentration at half of the fitted maximal effect
# Summary of the method: as §1
# [17] = A CellTox Green Cytotoxicity Assay to monitor cytotoxicity in HepG2 cells - 8 hour (AID 1224890); further: nearly all actives have a fitted effect of over 45% in size
# Summary of the method: as §5
# [18] = qHTS RealTime-Glo MT Cell Viability Assay in HEK293 cells - 8 hour (AID 1224887); further: nearly all actives have a fitted effect of over 50% in size; further: potency means the concentration at half of the fitted maximal effect
# Summary of the method: as §3
# [19] = A CellTox Green Cytotoxicity Assay to monitor cytotoxicity in HEK293 cells - 8 hour (AID 1224884); further: nearly all actives have a fitted effect of over 35% in size
# Summary of the method: as §1
# [20] = A CellTox Green Cytotoxicity Assay to monitor cytotoxicity in HEK293 cells - 24 hour (AID 1224875)
# Summary of the method: as §1
smiles,measurement,setting,value
CCCCCc1ccc(N)cc1,Potency,[1],49 µM (active)
same,Potency,[2],inactive
same,Potency,[3],inactive
same,max response,[4],-15.3%
same,Potency,[5],inactive
same,Potency,[6],49 µM (active)
same,Potency,[7],49 µM (active)
same,Potency,[8],inactive
same,Potency,[9],inactive
same,Potency,[10],49 µM (active)
same,Potency,[11],inactive
same,Potency,[12],inactive
same,Potency,[13],inactive
same,Potency,[14],inactive
COC(Cc1ccccc1)OC,Potency,[1],inactive
same,Potency,[2],inactive
same,Potency,[3],inactive
same,max response,[4],17.4%
same,Potency,[15],inactive
same,Potency,[6],inactive
same,Potency,[7],inactive
same,Potency,[8],inactive
same,Potency,[16],inactive
same,Potency,[9],inactive
same,Potency,[10],inactive
same,Potency,[12],inactive
same,Potency,[13],inactive
same,Potency,[14],inactive
same,Potency,[17],inactive
O=C(O)Cc1sc(-c2ccccc2)nc1-c1ccc(Cl)cc1,Potency,[1],inactive
same,Potency,[2],inactive
same,Potency,[3],inactive
same,max response,[4],0.938%
same,Potency,[5],inactive
same,Potency,[6],inactive
same,Potency,[7],inactive
same,Potency,[16],inactive
same,Potency,[9],inactive
same,Potency,[10],inactive
same,Potency,[11],inactive
same,Potency,[12],inactive
same,Potency,[18],inactive
same,Potency,[13],inactive
same,Potency,[14],inactive
same,Potency,[17],inactive
CC(=O)CC(=O)c1ccccc1,Potency,[1],inactive
same,Potency,[2],inactive
same,Potency,[3],inactive
same,Potency,[15],inactive
same,Potency,[5],inactive
same,Potency,[7],inactive
same,Potency,[8],inactive
same,Potency,[16],inactive
same,Potency,[9],inactive
same,Potency,[10],inactive
same,Potency,[19],inactive
same,Potency,[11],inactive
same,Potency,[18],inactive
same,Potency,[13],inactive
same,Potency,[14],inactive
same,Potency,[17],inactive
CCCCCOC(=O)c1ccc(O)cc1,Potency,[1],49.6 µM (active)
same,Potency,[2],44.2 µM (active)
same,Potency,[3],inactive
same,Potency,[4],44.2 µM (active)
same,Potency,[5],inactive
same,Potency,[8],inactive
same,Potency,[16],49.6 µM (active)
same,Potency,[9],inactive
same,Potency,[19],inactive
same,Potency,[11],inactive
same,Potency,[12],44.2 µM (active)
same,Potency,[18],44.2 µM (active)
same,Potency,[14],inactive
CCCCOc1ccc(CC(=O)NO)cc1,Potency,[1],inactive
same,Potency,[2],2.68 µM (active)
same,Potency,[3],inactive
same,Potency,[20],inactive
same,Potency,[5],inactive
same,Potency,[6],inactive
same,Potency,[8],inactive
same,Potency,[16],inactive
same,Potency,[9],inactive
same,Potency,[19],inactive
same,Potency,[11],inactive
same,Potency,[18],2.13 µM (active)
same,Potency,[13],inactive
same,Potency,[14],inactive
same,Potency,[17],inactive
CNCC[C@@H](Oc1ccccc1C)c1ccccc1,Potency,[1],inactive
same,Potency,[2],inactive
same,Potency,[3],inactive
same,max response,[4],-5.29%
same,Potency,[6],inactive
same,Potency,[7],inactive
same,Potency,[16],inactive
same,Potency,[10],inactive
same,Potency,[19],inactive
same,Potency,[11],inactive
same,Potency,[12],inactive
same,Potency,[18],inactive
same,Potency,[13],inactive
same,Potency,[17],inactive
COc1ccc([C@@H]2Sc3ccccc3N(CCN(C)C)C(=O)[C@@H]2OC(C)=O)cc1,Potency,[1],inactive
same,Potency,[2],inactive
same,Potency,[3],inactive
same,Potency,[20],inactive
same,Potency,[6],inactive
same,Potency,[7],inactive
same,Potency,[8],inactive
same,Potency,[16],inactive
same,Potency,[9],inactive
same,Potency,[10],inactive
same,Potency,[11],inactive
same,Potency,[12],inactive
same,Potency,[18],inactive
same,Potency,[13],inactive
same,Potency,[14],inactive
